Screening data from PubChem BioAssay.
Rows were chosen to be rich in hits. Some 2.7% of all compounds tested hit in one or more screens of this group.
PGC1a acetyl inh – lowers PGC1a acetylation signal in U2OS cells. AlphaScreen anti-acetyl-lysine; with virally co-expressed GCN5 acetyltransferase. inhibition, % at 15.6 µM. 0.17% of 350,000 active. AID 651687;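 active means every replicate shows inhibition of at least 40%; inconclusive means mean inhibition at least 40% but some replicate below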
PAX8 reporter – inhibitors of PAX8 transcriptional activity in RMG-I cells. RMG-I TPO-luciferase reporter, SteadyGlo, 24 h. inhibition, % at 12.6 µM. 1.2% of 360,000 active;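 active means mean replicate inhibition at least 60% with every replicate also reaching 60%; inconclusive means only one of the two criteria is met; inactive means mean below 60% and not all replicates reaching 60%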;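 further: luciferase light reporting Pax8 driven TPO promoter activity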
INS-1E GSIS act – GLuc luminescence reporter in INS-1E cells, primary screen for activators of glucose-dependent secretion of insulin; INS-1E GLuc reporter insulin secretion, 2-3 h; activation, % at 16.6 µM; 0.61% of 370,000 active;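 active means lowest replicate activation of at least 40%, so every replicate reaches that level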
EWS-Fli inh – EWS/Fli transcriptional activity inhibition; A673 NR0B1-luciferase reporter, viability-normalised; inhibition, % at 12.6 µM; 0.67% of 350,000 active; AID 651661;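 active means mean inhibition of at least 50% after viability correction, with every replicate also passing that limit; inconclusive means mean reaches 50% but only one of two replicates passes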;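 further: firefly luciferase signal divided by Alamar Blue viability fluorescence both relative to DMSO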
HIV Env fusion – HIV envelope-mediated fusion inhibition; HeLa-JRFL Env/CEM21 cell fusion, luciferase; inhibition, % at 12.3 µM; 1.1% of 360,000 active;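 active means mean replicate inhibition score of at least 50 and every replicate individually at or above 50; inconclusive means only one of the two criteria met; inactive means mean below 50 and not all replicates reaching 50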
F508del corr – correctors of CFTR F508del function in bronchial epithelial cells. activity (quench increase), % at 7.58 µM. 0.36% of 350,000 active. CFBE cells, YFP halide quenching; stimulated with forskolin plus potentiator P3; % fluorescence drop versus neutral controls;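 active means mean added fluorescence quench of at least 8% versus neutral control, with both replicates also reaching 8%; inconclusive means only one of the mean or replicate conditions met; inactive means mean below 8% and not both replicates reaching 8%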;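 further: cells transiently co-express mutant CFTR-F508del with the halide-sensitive YFP; corrector assay measuring rescue of mutant channel to the surface after 24 h compound exposure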
Hits are given with their value; – = inactive; ? = inconclusive; · = no result shown; [ ] = another dose, or the depositor's remark.

SMILES	PGC1a acetyl inh	PAX8 reporter	INS-1E GSIS act	EWS-Fli inh	HIV Env fusion	F508del corr
CC(C)NC(=O)Nc1ccc2c(c1)C(=O)N(C)C[C@@H](C)[C@H](CN(C)C)O2	·	·	–	·	·	·
Oc1ccccc1C1SC(c2ccccc2O)SC(c2ccccc2O)S1 (stereo unspecified)	–	·	153	–	–	–
COc1ccc2c3c([nH]c2c1)[C@@H](CO)N(C(=O)Nc1ccc(F)cc1)CC31CN(S(=O)(=O)c2ccc(C)cc2)C1	–	68	–	–	·	–
COc1ccccc1NC(=O)N[C@@H]1CC[C@H](CC(=O)N[C@H](C)c2ccccc2)O[C@@H]1CO	–	–	–	–	75[16.7 µM]	–
COc1ccc(S(=O)(=O)Nc2cccc(-c3ccc4nncn4n3)c2)cc1F	·	–	42	56	–	·
COc1ccc(NC(=O)c2ccc3nccnc3c2)cc1	–	·	·	·	·	·
COc1ccc2c3c([nH]c2c1)[C@H](CO)N(C(=O)c1ccccn1)CC31CCN(C(=O)C2CCC2)CC1	·	–	–	–	·	–
Cc1noc(C)c1NC(=O)N(C)C[C@@H]1Oc2ccc(NC(=O)Cn3cnnn3)cc2CC(=O)N([C@H](C)CO)C[C@H]1C	–	–	–	–	–	–
C[C@H](CO)N1C[C@H](C)[C@H](CN(C)C(=O)NC2CCCCC2)OCCCC[C@H](C)Oc2ccc(NS(=O)(=O)c3cn(C)cn3)cc2C1=O	·	–	–	–	–	–
CN(C)C(=O)C[C@H]1C[C@H]2c3cc(NS(=O)(=O)c4ccc(F)cc4)ccc3O[C@H]2[C@H](CO)O1	–	–	–	–	–	–
CCC(COC(=O)c1ccccc1)Oc1cc(NCc2ccccc2)c2ncn(C(C)C)c2c1 (stereo unspecified)	–	64	–	–	–	–
O=C(Nc1ccc(C(F)(F)F)cc1)Nc1ccc2c(c1)[C@H]1C[C@@H](CC(=O)N3CCc4ccccc4C3)O[C@H](CO)[C@H]1O2	–	97.5	–	–	?	–
C[C@H]1CN([C@@H](C)CO)S(=O)(=O)c2ccc(-c3cccnc3)cc2O[C@@H]1CN(C)C(=O)CN(C)C	–	·	–	–	–	–
C[C@H]1CN([C@@H](C)CO)C(=O)c2cccc(NS(=O)(=O)c3ccc(F)cc3)c2O[C@@H]1CN(C)S(=O)(=O)c1cccs1	–	·	–	–	·	–
N#C[C@@H]1[C@@H](c2ccccc2)[C@@H](CO)N1S(=O)(=O)Cc1ccccc1	–	–	–	–	·	–
COc1cc2oc(=O)cc(-c3cccc(-c4cccc(C)c4)c3)c2c(OC)c1OC	–	–	–	–	57.3	–
COC(=O)c1cc2ccccc2c([N+](=O)[O-])c1O	–	–	55.2	–	–	–
CCN1C(=O)/C(=C\c2ccc(-c3ccc([N+](=O)[O-])cc3OC)o2)SC1=Nc1cccc(C(=O)O)c1	·	–	–	–	–	–
CCOC(=O)c1sc(NC(C)=O)nc1-c1ccccc1	–	·	43	·	·	·
Cc1noc(C)c1S(=O)(=O)N(C)C[C@H]1OCCCC[C@H](C)Oc2ccc(NC(=O)Cc3ccccc3)cc2C(=O)N([C@H](C)CO)C[C@@H]1C	–	–	–	–	–	–
CO[C@@H]1CN(C)C(=O)c2cc(NC(=O)C3CCOCC3)ccc2OC[C@@H](C)N(CC2CC2)C[C@@H]1C	–	–	–	–	–	–
COc1ccc(NC(=O)Nc2ccc3c(c2)[C@@H]2C[C@@H](CC(=O)NCc4ccc5c(c4)OCO5)O[C@H](CO)[C@@H]2O3)cc1	–	–	–	–	–	–
c1ccc2c(c1)OCC(c1nnc3n1-c1ccccc1SC3)O2 (stereo unspecified)	–	·	·	·	·	·
O=C(C[n+]1cc(-c2ccccc2)n2c1CCC2)N1c2ccccc2Sc2ccccc21	·	–	–	·	–	·
COc1ccc2c(c1)CCc1c(C(=O)Nc3cc(C)n(Cc4ccc(Cl)cc4)n3)noc1-2	–	·	47	·	–	·
SMILES	PGC1a acetyl inh	PAX8 reporter	INS-1E GSIS act	EWS-Fli inh	HIV Env fusion	F508del corr
C[C@H]1CN(C)C(=O)c2cc(N)ccc2O[C@H]1CN(C)C	·	·	–	·	·	·
C[C@@H]1CN([C@@H](C)CO)C(=O)Cc2cc(NC(=O)Nc3cccc4ccccc34)ccc2O[C@@H]1CN(C)Cc1ccc(Cl)c(Cl)c1	–	·	–	–	–	9.9
Cc1nn(-c2ccc(Cl)cc2)c(Cl)c1/C=C(\C#N)C(N)=O	–	–	–	–	·	–
N#C[C@@H]1[C@@H](c2ccccc2C2=CCCC2)[C@@H](CO)N1C(=O)NC1CCCCC1	–	·	–	–	·	–
COc1cccc(-c2ccc(C3[C@@H]4CN(S(=O)(=O)c5ccccc5)C[C@H]3N4)cc2)c1 (stereo partly specified)	–	–	–	–	·	–
C=CCN([C@@H](CC(C)C)C(=O)OC)S(=O)(=O)N(CC=C)[C@@H](CC(C)C)C(=O)OC	·	–	–	–	81	–
C[C@@H]1CN([C@H](C)CO)C(=O)c2cccc(NS(=O)(=O)c3cccs3)c2O[C@@H]1CN(C)C(=O)NC1CCCCC1	–	·	–	–	·	–
Cc1ccc(-c2nc3c(=O)n(C)c4ccccc4c3o2)cc1	–	·	79	·	–	·
Cc1nc2sccn2c1-c1csc(NCc2ccccc2)n1	–	·	·	·	95	·
Cc1ccc2nc3n(c(=O)c2c1)-c1cc2ccccc2cc1C(=O)NC3Cc1ccccc1 (stereo unspecified)	–	–	·	–	–	–
Cc1ccc(NC2=C/C(=N/S(=O)(=O)c3cccs3)c3ccccc3C2=O)cc1	·	–	·	–	74	·
CN1CCN(Cc2c(C(=O)N/N=C/c3cccc(Br)c3)nnn2-c2nonc2N)CC1	–	–	–	52	–	–
Cc1nc2c(-c3ccc(F)cc3)c(C)nn2c(C)c1CCC(=O)N1CCC(Cc2ccccc2)CC1	–	–	–	–	55	–
CCC(COC)Oc1cc(NCc2ccccc2)c2ncn(C(C)C)c2c1 (stereo unspecified)	·	70	–	–	–	–
COc1ccccc1C#Cc1ccc([C@H]2[C@@H](C#N)N(C(=O)C3CCCC3)[C@@H]2CO)cc1	–	–	–	–	–	–
O=C(Cc1ccccc1)N1CC(=O)N2[C@H](CO)[C@@H](c3ccc(-c4ccccc4)cc3)[C@@H]2C1	–	–	–	–	·	12
Cc1ccc(S(=O)(=O)Nc2ccc3c(c2)C(=O)N([C@@H](C)CO)C[C@H](C)[C@H](CN(C)Cc2ccc(C(F)(F)F)cc2)OCCCC[C@@H](C)O3)cc1	–	102	–	–	–	–
CN1CCN(C(=O)C[C@@H]2CC[C@H](NC(=O)c3ccc4c(c3)OCO4)[C@H](CO)O2)CC1	–	–	–	–	–	–
COc1ccc(-c2cc(-c3ccccc3)c(C#N)c(S(C)=O)n2)cc1 (stereo unspecified)	85.0	75.5	·	·	–	·
